According to PubChem BioAssay (NCI):
About 79,000 compounds went through this panel and 15% of them were active in at least one assay; those are over-represented in the sample as a whole. Activity calls are given as the source filed them. No stated cut-off is given here; in the data, active means growth inhibition above about 70%; inactive means the rest.

What was measured:
[1] = NCI Yeast Anticancer Drug Screen. Data for the rad52 strain (AID 147);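 further: 0% = growth of vehicle-treated control cultures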; settings: S. cerevisiae rad52 mutant growth inhibition, hits give high values
How it was run: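 The repair-mutant yeast strain was incubated with compounds, then growth was read and inhibition derived relative to vehicle.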

[2] = NCI Yeast Anticancer Drug Screen. Data for the wt1 strain (AID 149);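 further: 0% = growth of vehicle-treated wt1 cultures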; settings: S. cerevisiae wt1 strain (SPY 50644) growth inhibition, hits give high values
How it was run: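 wt1 strain grown with compound or vehicle; inhibition taken from the growth difference.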

[3] = NCI Yeast Anticancer Drug Screen. Data for the rad50EPP+ strain (AID 151);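 further: 0% = growth of vehicle-treated control cultures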; settings: S. cerevisiae rad50 mutant strain, hits give high values
How it was run: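 Vehicle-normalised growth inhibition; rad50EPP+ yeast strain, altered in DNA damage repair, compound-treated.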

[4] = NCI Yeast Anticancer Drug Screen. Data for the mgt1 strain (AID 153); settings: S. cerevisiae mgt1 mutant growth inhibition, hits give high values
How it was run: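 Vehicle-normalized growth inhibition is determined in mgt1 yeast, a strain selected for a defined alteration in DNA repair or cell cycle control.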

[5] = NCI Yeast Anticancer Drug Screen. Data for the rad50 strain (AID 155);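 further: 0% = growth of vehicle-only cultures of the same strain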; settings: S. cerevisiae rad50 strain growth inhibition, hits give high values
How it was run: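 DNA repair mutant yeast, compound exposure, growth read-out; inhibition is taken relative to vehicle.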

[6] = NCI Yeast Anticancer Drug Screen. Data for the mec2-1 strain (AID 157); settings: S. cerevisiae mec2-1 strain, hits give high values
How it was run: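 Mutant yeast (mec2-1) grown with compound; growth inhibition relative to vehicle control reported.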

[7] = NCI Yeast Anticancer Drug Screen. Data for the rad14 strain (AID 159);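 further: 0% = growth of vehicle-treated control cultures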; settings: S. cerevisiae rad14 strain growth inhibition, hits give high values
How it was run: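 DNA repair-defective yeast, compound-exposed; % growth inhibition derived by comparison with vehicle-treated controls.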

[8] = NCI Yeast Anticancer Drug Screen. Data for the sgs1 mgt1 strain (AID 161);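 further: 0% = growth of cultures given vehicle only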; settings: S. cerevisiae sgs1 mgt1 strain, hits give high values
How it was run: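 This yeast growth screen uses a strain with defined DNA-repair lesions; compound-treated growth is compared with vehicle-treated growth.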

[9] = NCI Yeast Anticancer Drug Screen. Data for the CLN2oe strain (AID 163);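 further: 0% = growth of vehicle-only control cultures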; settings: S. cerevisiae CLN2oe strain, hits give high values
How it was run: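 Compounds are applied to yeast harbouring a defined cell-cycle control change; reduced growth compared with vehicle-treated controls gives the value.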

[10] = NCI Yeast Anticancer Drug Screen. Data for the cln2 rad14 strain (AID 165);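 further: 0% = growth equal to vehicle treated cultures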; settings: S. cerevisiae cln2 rad14 strain, hits give high values
How it was run: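 Readout is yeast growth inhibition versus vehicle-treated controls, using a strain with cln2 and rad14 alterations exposed to compound.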

[11] = NCI Yeast Anticancer Drug Screen. Data for the bub3 strain (AID 167); settings: S. cerevisiae bub3 mutant strain, hits give high values
How it was run: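 In this screen, a yeast mutant lacking normal mitotic checkpoint function is challenged with compound. Relative growth versus vehicle gives the inhibition value.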

[12] = NCI Yeast Anticancer Drug Screen. Data for the wt2 strain (AID 169);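 further: 0% = growth of vehicle-treated yeast cultures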; settings: S. cerevisiae wt2 strain growth inhibition, hits give high values
How it was run: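 Against vehicle-treated controls, the growth of yeast exposed to each compound was compared, and the inhibition was recorded.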

[13] = NCI Yeast Anticancer Drug Screen. Data for the mlh1 strain (AID 171);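 further: 0% = growth of vehicle-treated control cultures of the same strain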; settings: S. cerevisiae mlh1 strain growth inhibition, hits give high values
How it was run: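 Measured: yeast growth. Reference: vehicle-treated controls. Organism: strain with a defined alteration affecting DNA damage repair or cell cycle control, treated with compound.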

[14] = NCI Yeast Anticancer Drug Screen. Data for the sgs1 strain (AID 173);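 further: 0% = growth of vehicle-only control cultures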; settings: S. cerevisiae sgs1 mutant, hits give high values
How it was run: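 Each compound was added to cultures of the altered yeast strain. Growth was recorded, and inhibition was derived by comparison with vehicle controls.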

[15] = NCI Yeast Anticancer Drug Screen. Data for the mlh1 rad18 strain (AID 175); settings: S. cerevisiae mlh1 rad18 strain growth inhibition, hits give high values
How it was run: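 Genetically defined yeast (DNA repair-deficient) exposed to compounds; growth inhibition determined relative to vehicle.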

[16] = NCI Yeast Anticancer Drug Screen. Data for the rad18 strain (AID 177); settings: S. cerevisiae rad18 mutant growth inhibition, hits give high values
How it was run: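 Vehicle-treated cultures served as the baseline for scoring compound-induced growth inhibition in DNA-repair-mutant yeast.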

[17] = at 5.0 µM (retest, dose inferred, filed as 0.5)
[18] = at 50.0 µM (retest, dose inferred, filed as 5.0)

Measured: growth inhibition

O=C(/C=C\c1cccc(C(F)(F)F)c1)c1ccccc1
inactive: [1]; at 1.2 µM -3% | [1]; at 3.7 µM -2% | [1]; at 11.0 µM -1% | [1]; at 33.0 µM -3% | [1]; at 100.0 µM -3% | [2]; at 1.2 µM -1% | [2]; at 3.7 µM 2% | [2]; at 11.0 µM -1% | [2]; at 33.0 µM -3% | [2]; at 100.0 µM -5% | [3]; at 1.2 µM 1% | [3]; at 3.7 µM 0% | [3]; at 11.0 µM 3% | [3]; at 33.0 µM 4% | [3]; at 100.0 µM 9% | [4]; at 1.2 µM -3% | [4]; at 3.7 µM -1% | [4]; at 11.0 µM -3% | [4]; at 33.0 µM -2% | [4]; at 100.0 µM -4% | [5]; at 1.2 µM -3% | [5]; at 3.7 µM -3% | [5]; [17] -5% | [5]; at 11.0 µM -1% | [5]; at 33.0 µM -4% | [5]; [18] 40% | [5]; at 50.0 µM 20.3% | [5]; at 100.0 µM -1% | [6]; at 1.2 µM -4% | [6]; at 3.7 µM 0% | [6]; [17] -19% | [6]; at 11.0 µM 0% | [6]; at 33.0 µM 1% | [6]; [18] 3% | [6]; at 50.0 µM 20.1% | [6]; at 100.0 µM -5% | [7]; at 1.2 µM -2% | [7]; at 3.7 µM 1% | [7]; at 11.0 µM 2% | [7]; at 33.0 µM -2% | [7]; at 100.0 µM -3% | [8]; [17] 18% | [8]; [18] 59% | [8]; at 50.0 µM 36.4% | [9]; at 1.2 µM -2% | [9]; at 3.7 µM -11% | [9]; at 11.0 µM -5% | [9]; at 33.0 µM -5% | [9]; at 100.0 µM -10% | [10]; [17] 8% | [10]; [18] 10% | [10]; at 50.0 µM 1.55% | [11]; at 1.2 µM -2% | [11]; at 3.7 µM -6% | [11]; [17] 11% | [11]; at 11.0 µM -2% | [11]; at 33.0 µM -3% | [11]; [18] 49% | [11]; at 50.0 µM 26.1% | [11]; at 100.0 µM -9% | [12]; at 1.2 µM -2% | [12]; at 3.7 µM 0% | [12]; at 11.0 µM -2% | [12]; at 33.0 µM -2% | [12]; at 100.0 µM -4% | [13]; at 1.2 µM -2% | [13]; at 3.7 µM -2% | [13]; at 11.0 µM -2% | [13]; at 33.0 µM -3% | [13]; at 100.0 µM -1% | [14]; at 1.2 µM -2% | [14]; at 3.7 µM -3% | [14]; at 11.0 µM 1% | [14]; at 33.0 µM 0% | [14]; at 100.0 µM 3% | [15]; [17] 16% | [15]; at 50.0 µM 25.9% | [16]; at 1.2 µM 0% | [16]; at 3.7 µM 1% | [16]; at 11.0 µM 7% | [16]; at 33.0 µM 22% | [16]; at 100.0 µM 57%
active: [15]; [18] 78%

CCCCCCOC(=O)NCCOC(=O)Nc1ccccc1
inactive: [1]; at 1.2 µM 1% | [1]; at 3.7 µM 3% | [1]; at 11.0 µM 7% | [1]; at 33.0 µM 7% | [1]; at 100.0 µM 6% | [2]; at 1.2 µM 1% | [2]; at 3.7 µM 1% | [2]; at 11.0 µM 2% | [2]; at 33.0 µM 2% | [2]; at 100.0 µM 1% | [3]; at 1.2 µM 3% | [3]; at 3.7 µM 6% | [3]; at 11.0 µM 11% | [3]; at 33.0 µM 17% | [3]; at 100.0 µM 15% | [4]; at 1.2 µM -1% | [4]; at 3.7 µM 1% | [4]; at 11.0 µM 3% | [4]; at 33.0 µM 22% | [4]; at 100.0 µM 4% | [5]; at 1.2 µM 4% | [5]; at 3.7 µM 5% | [5]; [17] 0% | [5]; at 11.0 µM 7% | [5]; at 33.0 µM 8% | [5]; [18] 5% | [5]; at 50.0 µM 19.7% | [5]; at 100.0 µM 7% | [6]; at 1.2 µM 0% | [6]; at 3.7 µM 3% | [6]; [17] -5% | [6]; at 11.0 µM 3% | [6]; at 33.0 µM 5% | [6]; [18] 1% | [6]; at 50.0 µM 6.15% | [6]; at 100.0 µM 8% | [7]; at 1.2 µM 6% | [7]; at 3.7 µM 7% | [7]; at 11.0 µM 12% | [7]; at 33.0 µM 17% | [7]; at 100.0 µM 16% | [8]; [17] 12% | [8]; [18] 10% | [8]; at 50.0 µM 20.2% | [9]; at 1.2 µM 1% | [9]; at 3.7 µM 4% | [9]; at 11.0 µM 1% | [9]; at 33.0 µM 3% | [9]; at 100.0 µM -2% | [10]; [17] 5% | [10]; [18] 19% | [10]; at 50.0 µM 6.5% | [11]; at 1.2 µM 3% | [11]; at 3.7 µM 2% | [11]; [17] 9% | [11]; at 11.0 µM 5% | [11]; at 33.0 µM 1% | [11]; [18] -2% | [11]; at 50.0 µM 11.1% | [11]; at 100.0 µM 0% | [12]; at 1.2 µM 1% | [12]; at 3.7 µM -1% | [12]; at 11.0 µM -1% | [12]; at 33.0 µM 0% | [12]; at 100.0 µM -2% | [13]; at 1.2 µM -1% | [13]; at 3.7 µM -1% | [13]; at 11.0 µM 2% | [13]; at 33.0 µM 4% | [13]; at 100.0 µM 6% | [14]; at 1.2 µM 2% | [14]; at 3.7 µM 2% | [14]; at 11.0 µM 3% | [14]; at 33.0 µM 9% | [14]; at 100.0 µM 9% | [15]; [17] 19% | [15]; [18] 53% | [15]; at 50.0 µM 17.7% | [16]; at 1.2 µM 2% | [16]; at 3.7 µM 2% | [16]; at 11.0 µM 13% | [16]; at 33.0 µM 4% | [16]; at 100.0 µM 6%
